Measurements from the supplement of paper PMC11732987, “Enantioselective OTUD7B fragment discovery through chemoproteomics screening and high-throughput optimisation” (Communications Chemistry, 2025).

Columns and labels:
Assay in all cases: log2 ratio of Biotin-Ahx-Ub-VS probe labelling (fragment/DMSO); higher = less target engagement (more negative = stronger competition), active = hit call of the paper (q ≤ 0.05, log2 ratio ≤ -1)
Settings in all cases: compound concentration: 200 uM; treatment time: 3 h
OTUD6B = molecular target: T1, OTUD6B (UniProt Q8N6M0)
T1 sequence (whole entry): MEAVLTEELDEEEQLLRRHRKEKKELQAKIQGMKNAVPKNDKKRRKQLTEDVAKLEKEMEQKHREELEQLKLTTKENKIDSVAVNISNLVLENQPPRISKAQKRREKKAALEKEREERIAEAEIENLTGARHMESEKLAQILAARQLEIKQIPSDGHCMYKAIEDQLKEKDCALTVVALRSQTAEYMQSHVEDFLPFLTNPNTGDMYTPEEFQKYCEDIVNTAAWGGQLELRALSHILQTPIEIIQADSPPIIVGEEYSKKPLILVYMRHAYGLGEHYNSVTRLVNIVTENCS
Summary of the method: (§1)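 Using Biotin-Ahx-Ub-VS at 0.5 µM final for 1 h, DUBs were labelled in HEK293T lysate (495 µg per sample) that had first been treated in triplicate with fragment at 200 µM or vehicle for 3 h. NeutrAvidin enrichment, LysC and trypsin digestion and diaPASEF LC-MS/MS followed. Spectronaut label-free quantities were global-median-normalised. Values are average log2 fragment/vehicle ratios by unpaired t-test, using proteins with ≥2 unique peptides.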

OTUD7B = molecular target: T2, OTUD7B (UniProt Q6GQQ9)
T2 sequence (whole entry): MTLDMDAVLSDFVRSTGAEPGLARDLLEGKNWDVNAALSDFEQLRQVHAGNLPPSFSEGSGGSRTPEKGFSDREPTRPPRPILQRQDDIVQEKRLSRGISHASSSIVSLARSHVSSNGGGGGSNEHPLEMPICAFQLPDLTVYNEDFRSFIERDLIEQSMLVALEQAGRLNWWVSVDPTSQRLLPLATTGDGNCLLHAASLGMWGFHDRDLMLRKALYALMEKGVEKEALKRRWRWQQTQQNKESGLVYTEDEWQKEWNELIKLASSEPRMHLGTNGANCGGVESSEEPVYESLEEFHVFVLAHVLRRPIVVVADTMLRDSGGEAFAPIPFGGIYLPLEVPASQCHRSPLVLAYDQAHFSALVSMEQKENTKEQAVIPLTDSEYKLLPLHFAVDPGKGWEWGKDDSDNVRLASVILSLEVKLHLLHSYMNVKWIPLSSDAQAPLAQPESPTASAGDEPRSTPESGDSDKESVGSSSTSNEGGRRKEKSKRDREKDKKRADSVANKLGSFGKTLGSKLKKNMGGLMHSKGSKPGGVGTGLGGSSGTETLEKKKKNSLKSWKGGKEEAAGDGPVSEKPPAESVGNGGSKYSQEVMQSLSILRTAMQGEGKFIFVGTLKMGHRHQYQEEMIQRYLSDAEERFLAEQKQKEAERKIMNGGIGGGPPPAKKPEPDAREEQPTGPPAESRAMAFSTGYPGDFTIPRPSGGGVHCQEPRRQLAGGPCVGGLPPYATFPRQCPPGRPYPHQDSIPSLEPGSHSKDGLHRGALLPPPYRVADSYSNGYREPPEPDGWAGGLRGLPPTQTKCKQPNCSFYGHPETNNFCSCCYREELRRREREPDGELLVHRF
Summary of the method: as §1

PRPF8 = PRPF8 (UniProt Q6P2Q9)
Summary of the method: as §1

PSMD7 = molecular target: T3, PSMD7 (UniProt P51665)
T3 sequence (whole entry): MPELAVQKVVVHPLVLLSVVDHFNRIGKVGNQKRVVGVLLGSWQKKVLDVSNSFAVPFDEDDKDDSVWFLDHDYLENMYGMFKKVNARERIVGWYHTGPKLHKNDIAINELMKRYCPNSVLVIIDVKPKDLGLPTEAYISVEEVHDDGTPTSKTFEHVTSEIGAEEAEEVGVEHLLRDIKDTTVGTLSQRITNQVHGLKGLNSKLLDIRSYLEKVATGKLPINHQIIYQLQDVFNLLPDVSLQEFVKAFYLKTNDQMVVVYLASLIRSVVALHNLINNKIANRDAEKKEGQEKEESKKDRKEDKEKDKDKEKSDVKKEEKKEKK
Summary of the method: as §1

UCHL1 = UCHL1 (UniProt P09936)
Summary of the method: as §1

UCHL3 = molecular target: T4, UCHL3 (UniProt P15374)
T4 sequence (whole entry): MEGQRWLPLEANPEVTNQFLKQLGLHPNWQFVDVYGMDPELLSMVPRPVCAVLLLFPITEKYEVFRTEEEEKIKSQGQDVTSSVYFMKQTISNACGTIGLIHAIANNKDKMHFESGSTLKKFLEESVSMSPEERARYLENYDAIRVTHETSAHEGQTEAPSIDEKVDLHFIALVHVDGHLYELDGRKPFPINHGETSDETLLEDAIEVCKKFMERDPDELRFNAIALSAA
Summary of the method: as §1

UCHL5 = molecular target: T5, UCHL5 (UniProt Q9Y5K5)
T5 sequence (whole entry): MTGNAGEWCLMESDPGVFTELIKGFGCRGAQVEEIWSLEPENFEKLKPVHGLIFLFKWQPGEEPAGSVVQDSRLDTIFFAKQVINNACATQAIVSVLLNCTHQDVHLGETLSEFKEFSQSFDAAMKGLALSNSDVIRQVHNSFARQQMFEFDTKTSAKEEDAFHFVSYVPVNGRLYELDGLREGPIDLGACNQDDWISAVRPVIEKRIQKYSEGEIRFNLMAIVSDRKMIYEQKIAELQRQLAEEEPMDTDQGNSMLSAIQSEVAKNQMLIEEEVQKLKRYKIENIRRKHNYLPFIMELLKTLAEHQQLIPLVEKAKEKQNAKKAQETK
Summary of the method: as §1

USP10 = USP10 (UniProt Q14694)
Summary of the method: as §1

USP15 = molecular target: T6, USP15 (UniProt Q9Y4E8)
T6 sequence (whole entry): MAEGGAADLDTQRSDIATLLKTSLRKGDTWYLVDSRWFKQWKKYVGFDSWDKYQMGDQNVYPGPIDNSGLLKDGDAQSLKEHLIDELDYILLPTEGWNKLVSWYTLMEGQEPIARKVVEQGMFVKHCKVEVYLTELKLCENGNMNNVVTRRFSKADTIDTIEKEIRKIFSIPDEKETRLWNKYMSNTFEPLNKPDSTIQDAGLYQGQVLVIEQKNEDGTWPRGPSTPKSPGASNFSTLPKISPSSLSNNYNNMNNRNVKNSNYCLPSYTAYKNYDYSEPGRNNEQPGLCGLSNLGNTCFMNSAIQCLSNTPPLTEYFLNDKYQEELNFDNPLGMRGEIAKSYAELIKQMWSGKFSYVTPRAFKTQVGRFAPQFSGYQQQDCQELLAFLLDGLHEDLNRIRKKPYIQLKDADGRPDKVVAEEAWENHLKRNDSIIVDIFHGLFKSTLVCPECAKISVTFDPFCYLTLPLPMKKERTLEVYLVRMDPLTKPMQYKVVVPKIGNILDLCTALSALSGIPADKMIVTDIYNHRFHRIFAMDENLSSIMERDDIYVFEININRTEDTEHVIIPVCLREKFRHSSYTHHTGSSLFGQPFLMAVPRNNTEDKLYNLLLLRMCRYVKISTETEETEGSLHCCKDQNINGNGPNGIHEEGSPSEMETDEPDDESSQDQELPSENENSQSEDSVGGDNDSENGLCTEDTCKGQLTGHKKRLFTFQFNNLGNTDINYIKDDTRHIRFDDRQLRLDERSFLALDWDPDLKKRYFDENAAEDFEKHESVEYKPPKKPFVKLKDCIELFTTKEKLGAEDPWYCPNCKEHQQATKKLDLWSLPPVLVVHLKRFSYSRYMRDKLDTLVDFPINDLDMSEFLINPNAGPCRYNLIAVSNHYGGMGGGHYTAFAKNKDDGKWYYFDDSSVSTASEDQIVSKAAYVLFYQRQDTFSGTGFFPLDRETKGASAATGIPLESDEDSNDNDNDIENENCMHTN
Summary of the method: as §1

USP16 = USP16 (UniProt Q9Y5T5)
Summary of the method: as §1

Measured: log2 ratio of Biotin-Ahx-Ub-VS probe labelling

Sequence of UCHL1 (P09936 whole entry, looked up): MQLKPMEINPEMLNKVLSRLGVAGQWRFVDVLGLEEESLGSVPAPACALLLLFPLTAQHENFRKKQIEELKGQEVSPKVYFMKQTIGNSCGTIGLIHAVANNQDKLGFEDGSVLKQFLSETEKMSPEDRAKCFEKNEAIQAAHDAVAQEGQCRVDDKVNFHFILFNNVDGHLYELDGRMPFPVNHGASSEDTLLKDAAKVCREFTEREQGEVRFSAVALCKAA
Sequence of USP16 (Q9Y5T5 whole entry, looked up): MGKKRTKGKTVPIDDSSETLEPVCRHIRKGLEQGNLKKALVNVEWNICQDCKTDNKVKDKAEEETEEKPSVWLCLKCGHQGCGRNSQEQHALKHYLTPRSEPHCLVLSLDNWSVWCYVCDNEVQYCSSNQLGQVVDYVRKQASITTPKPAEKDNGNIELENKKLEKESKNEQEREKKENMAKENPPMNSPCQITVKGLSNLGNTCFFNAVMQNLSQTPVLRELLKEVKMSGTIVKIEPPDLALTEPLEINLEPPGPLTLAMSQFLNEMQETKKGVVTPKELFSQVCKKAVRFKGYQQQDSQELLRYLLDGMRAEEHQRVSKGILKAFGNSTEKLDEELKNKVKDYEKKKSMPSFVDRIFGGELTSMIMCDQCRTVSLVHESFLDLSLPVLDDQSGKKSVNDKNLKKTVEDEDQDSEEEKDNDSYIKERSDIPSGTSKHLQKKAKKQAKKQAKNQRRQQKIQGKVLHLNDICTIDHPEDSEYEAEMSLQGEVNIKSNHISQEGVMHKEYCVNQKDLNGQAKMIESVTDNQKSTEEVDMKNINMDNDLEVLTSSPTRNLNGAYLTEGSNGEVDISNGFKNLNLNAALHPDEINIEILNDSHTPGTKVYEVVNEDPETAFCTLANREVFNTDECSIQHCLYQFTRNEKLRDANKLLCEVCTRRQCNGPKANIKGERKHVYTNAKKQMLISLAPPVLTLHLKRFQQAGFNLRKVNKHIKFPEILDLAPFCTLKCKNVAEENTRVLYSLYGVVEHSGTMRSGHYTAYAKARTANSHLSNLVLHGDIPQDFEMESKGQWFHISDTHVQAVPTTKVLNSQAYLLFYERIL
Sequence of USP10 (Q14694 whole entry): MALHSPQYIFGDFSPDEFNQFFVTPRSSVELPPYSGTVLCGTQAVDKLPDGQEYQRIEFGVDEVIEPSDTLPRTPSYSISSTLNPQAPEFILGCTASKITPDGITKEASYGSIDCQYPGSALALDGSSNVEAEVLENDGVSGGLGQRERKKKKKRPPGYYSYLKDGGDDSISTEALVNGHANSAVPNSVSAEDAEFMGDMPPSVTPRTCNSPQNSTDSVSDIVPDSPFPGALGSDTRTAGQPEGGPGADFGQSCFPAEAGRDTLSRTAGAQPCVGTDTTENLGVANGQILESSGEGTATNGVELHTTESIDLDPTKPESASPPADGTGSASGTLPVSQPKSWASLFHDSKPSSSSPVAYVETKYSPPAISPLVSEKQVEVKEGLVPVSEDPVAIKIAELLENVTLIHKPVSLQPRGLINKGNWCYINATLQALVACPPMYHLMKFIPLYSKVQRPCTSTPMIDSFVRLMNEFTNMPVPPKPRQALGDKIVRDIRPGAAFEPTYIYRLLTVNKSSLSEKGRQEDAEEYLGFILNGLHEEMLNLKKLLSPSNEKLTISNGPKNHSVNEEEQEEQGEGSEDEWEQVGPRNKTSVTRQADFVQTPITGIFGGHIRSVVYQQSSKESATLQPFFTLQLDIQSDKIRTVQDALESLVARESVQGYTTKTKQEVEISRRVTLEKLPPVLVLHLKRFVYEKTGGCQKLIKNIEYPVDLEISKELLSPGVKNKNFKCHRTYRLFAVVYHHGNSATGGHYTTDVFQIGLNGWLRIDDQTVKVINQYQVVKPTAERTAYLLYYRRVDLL

Cc1ccccc1CN(C)C(=O)CCl
active: UCHL1 -1.98 | UCHL5 -1.01
inactive: OTUD6B -0.788 | OTUD7B -0.98 | PRPF8 -0.0478 | PSMD7 -0.18 | UCHL3 -0.483 | USP10 -0.154 | USP15 -0.803 | USP16 -0.62
